Assay outcomes from PubChem BioAssay.
SARS PLP yeast: blocks SARS-CoV papain-like protease in a yeast assay; hit rate 0.19% among 330,000; Potency, µM (top dose mostly 32.9 µM), for the others: at the highest dose activity, positive = growth rescue, most hits filed as activators; S. cerevisiae expressing SARS-CoV PLpro, growth rescue; calls by dose curve; also: 0% is about no effect; nearly all actives have a fitted effect of over 55% in size
Pf growth 48h: inhibits P. falciparum growth in the first generation, 48 h; hit rate 5.9% among 310,000; Potency, µM (highest dose often 28.7 µM), inactives show top-dose activity change, negative = inhibition, hits mostly inhibitors; P. falciparum luciferase growth in erythrocytes, 48 h; also: % is scaled to controls: 0 for no effect and ±100 for the full control effect
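Compounds are pin-transferred into medium, infected erythrocytes (2% hematocrit, 0.1% parasitemia final) are added, and plates sit one parasite generation at 37 C in 5% CO2. Detection reagent is then added and luminescence measured.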
Pf growth 96h: P. falciparum growth inhibition at 96 hours. hit rate 6.9% among 320,000. P. falciparum luciferase reporter growth, 96 h. Potency, µM (series often up to 28.7 µM), inactives show top-dose activity change, negative = inhibition, usual class: inhibitors; also: % is scaled to controls: 0 for no effect and ±100 for the full control effect
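Two-generation exposure (96 h) targets delayed-death phenotype. Reporter parasites carrying integrated firefly luciferase, in red cells at 2% hematocrit and 0.05% parasitemia final, kept at 37 C, 5% CO2; luminescence loss indicates inhibition.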
NS1 inh: blocks influenza NS1 protein function | Potency, µM (doses to about 46.1 µM), without a hit: top-dose activity, positive = more growth | hit rate 0.4% among 270,000; calls by dose curve; also: actives are rising curves; nearly all actives have a fitted effect of over 50% in size
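Read-out: OD600 growth recovery of NS1-expressing budding yeast. Cells grown overnight at 30C in -URA glucose medium, washed, resuspended and diluted 1:100 in 2% galactose assay medium, pH 6.0. Same strain lacking NS1 served as positive control.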
The depositor's hits bear a star; ? = inconclusive; nt = no result given; ! = repeats disagree; [ ] = another dose, or the depositor's remark. This is a sample that favours compounds with a hit; in the whole collection about 10% have one here. Unless noted, calls follow the shape of the dose curve; as a rule, active = well fitted inhibition curve with a large enough effect; inconclusive = small, poorly fitted or top-dose-only effect, or another doubt; inactive = no such curve, though single readings can be large or run the other way. Potency is read from the fitted curve at half-maximal effect.

SMILES	SARS PLP yeast	Pf growth 48h	Pf growth 96h	NS1 inh
c1ccc2c(Nc3nc(-c4ccncc4)nc4ccccc34)cccc2c1	-2%	?	?	8%
COC(=O)c1ccc(CSc2nc3c(cnn3-c3ccc(Cl)cc3)c(=O)[nH]2)o1	-4%	1%	6.6µM*	2%
Cc1ccc(S(=O)(=O)Nc2ccc(Br)cc2/C=N/n2cnnc2)cc1	-54%	0%	3.7µM*	-197%
Cc1ccc(CNc2nc(-c3cccnc3)nc3ccccc23)cc1	-17%	6.6µM*	?	-88%
CSc1ccccc1OCc1cc(C(=O)N2CCC(Oc3cccnc3)CC2)no1	nt	13µM*	?	-58%
CCC1Oc2ccccc2N(CC(=O)NC2CCCC2)C1=O (stereo not drawn)	1%	8%	-4%	18%
C#CCOCCOCCOCCNc1nc(N2CCN(C(=O)CCCCCCCCCCNC(=O)[C@H]([C@@H](C)CC)n3cc(CCCCCN)nn3)CC2)nc(N2CCN(C(=O)CCCCCCCCCCNC(=O)[C@H](CO)n3cc(CCCCCN)nn3)CC2)n1	-2%	13µM*	?	nt
CC12CCC(=O)N1C(C(=O)NCc1ccccc1Cl)CS2 (stereo not drawn)	0%	8%	35%	nt
Cc1cccc(C(=O)NCC(=O)N2CCN(S(=O)(=O)/C=C/c3ccccc3)CC2)c1	2%	?	-23%	nt
CN1CCN(c2ccc(S(=O)(=O)N3CCOCC3)cc2NC(=O)Cc2ccccc2F)CC1	-1%	-35%	-28%	nt
CN1/C(=C\C(=O)COC(=O)c2ccc([N+](=O)[O-])o2)C(C)(C)c2ccccc21	-24%	?	13µM*	nt
CCCCSCCCNC(=O)c1ccc2c(c1)N(CC)C(=O)c1ccccc1S2=O (stereo not drawn)	1%	13µM*	5%	-1%
COc1ccc(CCNc2nc(-c3cccnc3)nc3ccccc23)cc1OC	-4%	15µM*	?	-12%
COc1ccc(S(=O)(=O)N2CCCc3ccccc32)cc1[N+](=O)[O-]	-1%	1%[0.00184 µM]	-1%	-2%
COc1cccc(NC(=O)CN(C)C(=O)CC(C)c2ccccc2)c1 (stereo not drawn)	-1%	-2%	?	8%
CCc1ccc(C(=O)NNC(=O)CCN2CCN(Cc3ccccc3)CC2)cc1	1%	2.3µM*	38%	-1%
COc1cc2c(cc1OC)C(c1ccccc1[N+](=O)[O-])N(C(C)=O)CC2 (stereo not drawn)	1%	?	26%	3%
CC(NC(=O)c1ccco1)C1COc2ccccc2O1 (stereo not drawn)	-6%	nt	10µM*	10%
COCCN(Cc1cc2cc(C)ccc2[nH]c1=O)S(=O)(=O)c1ccc(Cl)cc1	7%	-11%	7%	9%
Brc1ccc(OCc2ccccc2)c(CNCc2ccncc2)c1	-24%	9.3µM*	0.41µM*	-56%
O=C(COc1ccc(S(=O)(=O)N2CCCCC2)cc1)NC1CCCCC1	0%	8.3µM*	?	-16%
COC(=O)c1ccccc1NC(=O)C(C)NS(=O)(=O)c1ccc(OC)cc1 (stereo not drawn)	2%	1.3µM*	nt	21%
Cc1ccc(Cl)cc1-n1c(SCC(=O)NCCC2=CCCCC2)nc2n[nH]c(C)c2c1=N	-3%	?	?	11%
COc1ccc(NC(=O)C2CCCN(c3ncccn3)C2)cc1 (stereo not drawn)	0%	59%	-3%	-3%
Cc1cc(SCC(=O)N/N=C/c2ccccc2C(=O)O)c(C)cc1Br	-1%	10%	41%	?
SMILES	SARS PLP yeast	Pf growth 48h	Pf growth 96h	NS1 inh
Cc1ccc(NC(=O)C2CCC(=O)N2)cc1C (stereo not drawn)	-8%	-14%	?	-3%
O=C(NCc1cccnc1)Nc1cccc(NC(=O)NCc2cccnc2)c1	2%	-3%	nt	-3%
COC(=O)c1sccc1NC(=S)Nc1cc(C)cc(C)c1	0%	18%	10µM*	10%
N#CC1=C2SCN(Cc3ccco3)CN2C(=O)CC1c1cccc2ccccc12 (stereo not drawn)	9%	12µM*	-6%	-48%
CCOC(=O)C1CCCN(C(=O)COc2ccc(N(C)S(=O)(=O)c3ccc(F)cc3)cc2)C1 (stereo not drawn)	1%	?	?	nt
COc1cc(C2NC(=O)NC(c3ccccc3)=C2C(C)=O)c(Br)c(Br)c1O (stereo not drawn)	1%	1.3µM*	0.74µM*	28%
CCC/C(O)=C1\C(=O)CCCC1=NCCc1c(C)[nH]c2ccccc12	-2%	-19%	-21%	0%
N#CC1=C(N)OC2=C(CCc3ccccc32)C1c1ccccc1 (stereo not drawn)	-13%	12µM*	27%	-25%
CCC1=C(OC(=O)N(CC)CC)N2C(=O)OC(=NCC3CC3)[C@]2(Cc2ccccc2)[C@H]2C1=CC[C@H]1C(=O)N(CC(=O)OC)C(=O)[C@H]12	-3%	5.9µM*	7.4µM*	-5%
COc1ccccc1CCNC(=O)c1ccc2nc[nH]c2c1	-4%	9%	16%	10%
CCCOc1ccc(C(=O)NC(=S)NCc2cccnc2)cc1	-9%	7%	-19%	-33%
COc1ccccc1Nc1nc(N2CCOCC2)nc(N2CCOCC2)n1	-5%	?	10µM*	2%
O=C(O)c1ccc2c(=O)n3c(nc2c1)/C(=C/c1cccc(O)c1)CC3	1%	nt	-24%	3%
C[C@H]1C(=O)N(C)CCN1C(=O)c1cccc(OC2CCN(CC(C)(C)C)CC2)c1	0%	-2%	20%	-11%
C=C(C)CN(CC)C(=O)c1ccc(OC2CCN(S(=O)(=O)N(C)C)CC2)cc1	0%	0%	4.1µM*	1%
O=C(N/N=C/c1ccc(OC2CSC2)cc1)c1ccccc1	-3%	12µM*	?	-6%
Cc1noc(C)c1NC(=O)N(C)C[C@H]1Oc2ccc(NC(=O)Cc3ccccc3)cc2C(=O)N([C@H](C)CO)C[C@@H]1C	-3%	nt	nt	nt
Clc1ccc(-c2nnc3sc(-c4ccc(Br)o4)nn23)cc1	-2%	?	?	11%
CCOC(=O)c1c(NC(=O)CN2CCN(C)CC2)sc(C(=O)Nc2ccccc2)c1C	-1%	13µM*	0%	0%
O=C(C[n+]1cc(-c2ccccc2)n2c1CCC2)Nc1nc(-c2ccc(F)cc2)cs1	12%	?	10µM*	5%
CCCc1ccc(Oc2cc(Cl)nc(N)n2)cc1	-5%	78%	?	-9%
N=c1ccn(Cc2ccccc2Cl)cc1	-7%	4.7µM*	nt	-5%
CCn1cc(C(=O)O)c(=O)c2cc(F)c(N3CCN(C(=S)NC(=O)c4ccccc4C)CC3)cc21	0%	?	?	6%
COc1ccc(-c2c(C(F)(F)F)oc3cc(OCC(=O)Nc4ccccc4C(F)(F)F)ccc3c2=O)cc1OC	?	?	?	11%
O=C(CSc1nnc(-c2ccccc2F)o1)N1CCCC1	1%	40%	-7%	13%
COc1ccc(CCNC(=O)c2cc3sc(Cl)cc3n2C)cc1OC	-17%	-15%	9.3µM*	-48%
NC(=O)C1CCN(C(=O)c2cccc(S(=O)(=O)N3CCCC3)c2)CC1	-6%	28%	38%	nt
CCN(Cc1ccccc1)C(c1cc2cc(C)cc(C)c2[nH]c1=O)c1nnnn1CCOC (stereo not drawn)	1%	?	0%	-51%
CCCCC1CCC(C(=O)N(CC(C)C)c2c(N)n(Cc3ccccc3)c(=O)[nH]c2=O)CC1 (stereo not drawn)	1%	?	10µM*	nt
CCOc1ccc(CC(=O)C2=C(N3CCOCC3)CC(C)(C)CC2=O)cc1OCC	-1%	-14%	6.6µM*	nt
